Compound activity deposited in PubChem by The Scripps Research Institute Molecular Screening Center.
DAX1 inh-1 – DAX1 (NR0B1) inhibitors, primary screen, cell-based, HEK293, Gal4-DAX1, luciferase luminescence; Nuclear receptor subfamily 0 group B member 1 (Homo sapiens), P51843; inhibition, % at 6.75 µM; HEK293 Gal4-DAX1 luciferase reporter; AID 504766, 2011; 340,000 tested, 0.99% active;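 active means inhibition above the mean over all tested compounds plus 3 SD, cut at about 4.2% in these data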;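 further: 0% = DAX1-transfected cells with DMSO and 100% = empty-vector control cells with DMSO; inhibition shows as a rise in luminescence from relieved DAX1 repression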
Target sequence (P51843 207-470 limits assumed): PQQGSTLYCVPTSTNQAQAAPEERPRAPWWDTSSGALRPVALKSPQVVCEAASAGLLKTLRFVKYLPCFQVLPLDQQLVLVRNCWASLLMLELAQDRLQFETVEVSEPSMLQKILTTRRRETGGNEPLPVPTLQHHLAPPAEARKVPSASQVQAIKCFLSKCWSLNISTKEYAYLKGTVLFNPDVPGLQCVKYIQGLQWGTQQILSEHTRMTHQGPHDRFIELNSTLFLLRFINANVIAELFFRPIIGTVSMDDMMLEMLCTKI
hgDAF-12 ag – H. glycines DAF-12 receptor agonists, primary screen, cell-based, luminescence, HEK293, GAL4 fusion, UAS-luciferase; Nuclear hormone receptor DAF-12 (Heterodera glycines), GAL4 fusion; HEK293 GAL4-hgDAF12 UAS-luciferase reporter, agonist luminescence; normalized to butyrate control; activation, % at 6.8 µM; 370,000 tested, 1.8% active;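 active means activation above a cutoff set at the mean of all screened compounds plus 3 SD, cut at about 10% in these data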;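 further: 0% = DMSO wells and 100% = sodium butyrate wells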
DAX1 inh-2 – DAX1 (NR0B1) inhibitors on StAR promoter, primary screen, cell-based, luminescence, SF-1 (NR5A1), full-length DAX-1 | inhibition, % at 6.8 µM | AID 652010, 2013 | 370,000 tested, 1.1% active | HEK293T StAR-luciferase reporter, SF-1/DAX-1 repression relief;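 active means inhibition above the mean over all tested compounds plus 3 SD, cut at about 3.6% in these data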;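 further: 0% = DAX-1 cells with DMSO and 100% = cells lacking DAX-1 with DMSO; higher inhibition means more luminescence from relief of DAX-1 repression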
SMARCA2 act – SMARCA2 (BRM) function activators, primary screen, cell-based, luminescence, high throughput; activation, % at 9.1 µM; MG213 cells, MMTV-luciferase reporter, dexamethasone, overnight; 370,000 tested, 1% active; in the data active means activation above about 7.8%;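 further: 0% = vehicle wells and 100% = reference activator wells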
ssDAF-12 act – S. stercoralis DAF-12 nuclear receptor activators, primary screen, cell-based, luminescence, HEK293, GRIP1 co-expression, lit1-tk-luc. 370,000 tested, 1% active. Nuclear hormone receptor DAF-12 (Strongyloides stercoralis). HEK293 ssDAF-12/GRIP1 lit1-tk-luc reporter; % of 3 µM dafachronic acid response. activation, % at 6.8 µM;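 active means activation above the mean over all tested compounds plus 3 SD, cut at about 0.9% in these data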;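 further: 0% = DMSO-only wells and 100% = 3 µM delta7-dafachronic acid wells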
hcDAF12 agonist – H. contortus DAF-12 nuclear receptor activators, primary screen, cell-based, luminescence, HEK293, lit1-tk-luc reporter. HEK293 hcDAF-12 lit1-tk-luc reporter; 0% DMSO, 100% Δ7-dafachronic acid. activation, % at 6.8 µM. 370,000 tested, 1.4% active. AID 652067, 2013;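 active means activation above the mean of all tested compounds plus 3 SD, cut at about 5.5% in these data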;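 further: 100% = response to 3 µM Δ7-dafachronic acid high control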
DAX1 conf – DAX1 (NR0B1) inhibitors relieving SF-1 repression, confirmation, cell-based, luminescence, HEK293T, full-length DAX-1, SF-1 activated StAR promoter | shares compounds with DAX1 inh-2 | HEK293T StAR-promoter luciferase reporter, SF-1/DAX-1 repression | inhibition, % at 6.8 µM | 2,400 tested, 87% active | AID 652134, 2013;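 active means inhibition above the average of every tested compound plus 3 SD, cut at about 3.8% in these data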;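 further: 0% = DAX-1 cells with DMSO and 100% = no DAX-1 control cells with DMSO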
SF1 mutant ctr – StAR reporter signal changes without DAX1, counter-screen for DAX1 inhibitor project, cell-based, luminescence, AF-2 mutant SF-1, transactivation. shares compounds with DAX1 inh-2. HEK293 StAR-luciferase, SF-1 AF2 mutant. inhibition, % at 6.8 µM. 2,400 tested, 78% active. AID 652136, 2013;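 active means inhibition above the mean of all tested compounds plus 3 SD, cut at about 3% in these data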;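 further: 0% = DAX-1 transfected cells with DMSO and 100% = cells without DAX-1 with DMSO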
LXR ag – LXR agonists, Gal4 luciferase reporter, confirmation, counter-screen for hcDAF-12 agonist project, cell-based, luminescence, HEK293, H. contortus campaign; shares compounds with hcDAF12 agonist; activation, % at 6.8 µM; 3,400 tested, under 10 active; HEK293 Gal4-LXR tk-luc reporter, 24 h; normalized: DMSO 0%, positive control 100%;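 active means mean percent activation of the reporter above a cutoff set as the average over tested compounds plus their standard deviation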
hcDAF12 ag – H. contortus DAF-12 receptor agonists, confirmation, cell-based, luminescence, HEK293, lit1-tk-luc, triplicate; shares compounds with hcDAF12 agonist; HEK293 hcDAF-12 lit1-tk-luc reporter; % of Δ7-dafachronic acid response; activation, % at 6.8 µM; 3,400 tested, 61% active; AID 743032, 2013;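 active means mean activation across triplicate tests above the threshold derived from the earlier primary screen, cut at about 5.5% in these data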;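 further: 0% = DMSO only wells and 100% = 3 µM Δ7-dafachronic acid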
hgDAF12 ag – H. glycines DAF-12 receptor agonists, confirmation, cell-based, luminescence, HEK293, GAL4-LBD fusion; HEK293 GAL4-hgDAF12 luciferase reporter, agonist mode; percent of butyrate response; 3,300 tested, 80% active; AID 743050, 2013; activation, % at 6.8 µM; shares compounds with hgDAF-12 ag;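 active means mean activation over triplicate wells above the hit cutoff derived from the earlier primary screen, cut at about 11% in these data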;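 further: 0% = DMSO low control and 100% = 2 mM sodium butyrate high control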
LXR ag 2 – LXR agonists, Gal4 luciferase reporter, confirmation, counter-screen for hgDAF-12 agonist project, cell-based, luminescence, HEK293, H. glycines campaign | shares compounds with hgDAF-12 ag | 24 h | activation, % at 6.8 µM | 3,300 tested, under 10 active | AID 743051, 2013;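 active means mean activation of the triplicate above a set limit carried over from the primary screen, none filed active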
Numbers without * were called inactive. A selection: hits, their analogues and other compounds. The true share with any hit is near 4.8%.

O=C(N/N=C/c1ccc(Cl)cc1Cl)c1ccncc1 was read as DAX1 inh-1 1.2, hgDAF-12 ag 3.3, DAX1 inh-2 -1.0, SMARCA2 act 0.5, ssDAF-12 act -0.7 and hcDAF12 agonist -2.2.
Screening COc1ccc(/C=C/C(=O)Nc2ccccc2C(=O)O)cc1 returned DAX1 inh-1 -2.3, hgDAF-12 ag 14.0*, DAX1 inh-2 5.2*, SMARCA2 act 2.2, ssDAF-12 act 0.4, hcDAF12 agonist 6.2*, DAX1 conf 7.9*, SF1 mutant ctr 2.9, hgDAF12 ag 11.1* and LXR ag 2 0.6.
For COc1cccc(CCNC(=O)c2cc(COc3ccc(C)c(C)c3)on2)c1OC the results were DAX1 inh-1 4.4*, hgDAF-12 ag 13.8*, DAX1 inh-2 4.6*, SMARCA2 act 1.3, ssDAF-12 act 0.1, hcDAF12 agonist 4.3, DAX1 conf 7.8*, SF1 mutant ctr 3.4*, hgDAF12 ag 16.0* and LXR ag 2 0.8.
O=S1(=O)c2ccc(Br)cc2OC[C@@H](c2ccccc2)N1Cc1cn(CCC2OCCCO2)nn1 was read as hgDAF-12 ag -1.8, DAX1 inh-2 0.2, SMARCA2 act -2.9, ssDAF-12 act -0.8 and hcDAF12 agonist -2.0.
`CC(C)c1ccc(/C=C/c2ccc(=O)n(C)n2)cc1` gave DAX1 inh-1 0.9, hgDAF-12 ag 19.1*, DAX1 inh-2 5.3*, SMARCA2 act 6.8, ssDAF-12 act 0.4, hcDAF12 agonist 6.4*, DAX1 conf 6.7*, SF1 mutant ctr 3.4*, hgDAF12 ag 14.4* and LXR ag 2 0.9.
For Cc1cc(NC(=O)CSc2ccccn2)cc(NC(=O)CSc2ccccn2)c1 the results were DAX1 inh-1 0.3, hgDAF-12 ag 0.3, DAX1 inh-2 -0.1, SMARCA2 act -4.1, ssDAF-12 act -1.0 and hcDAF12 agonist 1.3.
`CC1Sc2ccc(C(=O)Nc3ncccc3O)cc2NC1=O` (configuration not stated) gave DAX1 inh-1 2.2, hgDAF-12 ag 17.6*, DAX1 inh-2 12.9*, SMARCA2 act 4.5, ssDAF-12 act -0.2, hcDAF12 agonist 5.3, DAX1 conf 8.3*, SF1 mutant ctr 3.2*, hgDAF12 ag 15.1* and LXR ag 2 0.6.
For COC(=O)Cc1ccc2sc(-c3ccccc3)nc2c1 the results were DAX1 inh-1 -0.5, hgDAF-12 ag 21.2*, DAX1 inh-2 5.9*, SMARCA2 act 2.8, ssDAF-12 act 1.0*, hcDAF12 agonist 13.1*, DAX1 conf 13.1*, SF1 mutant ctr 8.6*, LXR ag 2.0, hcDAF12 ag 10.6*, hgDAF12 ag 17.3* and LXR ag 2 0.9.
Screening COc1ccc(CNC(=O)CN2C(=O)c3ccccc3C2=O)cc1 returned DAX1 inh-1 1.4, hgDAF-12 ag 0.4, DAX1 inh-2 -0.1, SMARCA2 act 0.5, ssDAF-12 act -1.0 and hcDAF12 agonist -0.5.
Screening Nc1ccccc1C(=O)NNC1=C(C(=O)C(F)(F)F)CCC1 returned DAX1 inh-1 15.1*, hgDAF-12 ag 17.4*, DAX1 inh-2 7.2*, SMARCA2 act 5.1, ssDAF-12 act -0.2, hcDAF12 agonist 9.2*, DAX1 conf 13.1*, SF1 mutant ctr 6.5*, LXR ag -0.1, hcDAF12 ag 0.7, hgDAF12 ag 18.0* and LXR ag 2 0.3.
Cc1cccc(OCC(=O)Oc2ccc(Cl)cc2)c1 was read as DAX1 inh-1 1.0, hgDAF-12 ag 0.6, DAX1 inh-2 0.0, SMARCA2 act -1.7, ssDAF-12 act -1.4 and hcDAF12 agonist -1.0.
Screening CCCCc1ccc(-c2noc(CCC(=O)NCC)n2)cc1 returned hgDAF-12 ag -9.9, ssDAF-12 act -2.2 and hcDAF12 agonist -6.4.
For COc1cccc(CNS(=O)(=O)c2c(C(=O)N3CCCCC3)c(C)n(C)c2C)c1 the results were DAX1 inh-1 0.3, hgDAF-12 ag 2.3, DAX1 inh-2 -0.3, SMARCA2 act 2.5, ssDAF-12 act -0.1 and hcDAF12 agonist -1.6.
